# Assay results from PubChem BioAssay (NCATS).
# “And” between values parts separate entries of the source, which are not always exact repeats. Equal entries are not always repeated. Results filed as inconclusive are left out. Entries that show only a call come without a potency. The source made the active and inactive calls. Unless noted, calls come from the whole dose curve; as a rule, active = well fitted curve in the direction sought with a large enough effect; inconclusive = small, poorly fitted or top-dose-only effect, or another doubt; inactive = no such curve, though single readings can be large; an effect the other way counts as inactive or inconclusive.
# Key:
# [1] = target: DNA dC->dU-editing enzyme APOBEC-3G (Homo sapiens) (UniProt Q9HC16); test: qHTS for inhibitors of Vif-A3G interactions: Validation (AID 588379)
# In short: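 Yellow fluorescence (Ex 488, Em 500-530) of Vif-coexpressing HeLa A3G-eYFP cells, scanned by Acumen cytometer, reports blocked A3G degradation. Cells plated at 700/well overnight at 37 deg C before compound addition, then a further overnight compound incubation at 37 deg C.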
# [2] = target: DNA repair nuclease/redox regulator APEX1 (Homo sapiens) (UniProt P27695); test: qHTS Validation Assay for Inhibitors of the Human Apurinic/apyrimidinic Endonuclease 1 (APE1) (AID 1705; note: potency is the fitted concentration of half-maximal effect)
# In short: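 qHTS, 1536-well. APE1 + cpd 15 min RT → 50 nM TAMRA/BHQ-2 THF-abasic dsDNA substrate → kinetic fluorescence, 3 reads/60 s; delta(read3−read1) = reaction progress. No-enzyme buffer = negative control.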
# [3] = qHTS Assay for Identification of Small Molecule Agonists for Hypoxia Response Element Signaling Pathway (AID 914; active = well fitted activation curve with a large enough effect in the signal ratio, with a control signal flat, not every such curve was filed as active; the % refers to the signal ratio); conditions: ME-180 (cervical carcinoma) HRE-bla reporter, beta-lactamase ratio, CoCl2, 17 h; activation: stronger effect = higher value
# In short: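 HRE-bla ME-180 assay for agonist-like enhancement of an EC50 CoCl2 stimulus: 17 h at 37 degrees Celsius, CCF4 for 2.5 h, ratiometric 460/530 nm signal converted to %Activity and fitted to AC50.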
# [4] = qHTS profiling for inhibitors of Plasmodium falciparum proliferation (AID 504749); note: nearly all actives have a fitted effect of over 60% in size; conditions: P. falciparum in erythrocytes, SYBR Green DNA, 72 h
# In short: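 Each compound contacts P. falciparum-infected red blood cells for 72 h at 37 C; lysis buffer (Tris, EDTA, saponin, Triton X, SYBR Green I) is added and fluorescence measured next morning; values normalized to controls.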
# [5] = Cell Viability - MRC5 (AID 434; calls by dose curve;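 note: potency is the fitted concentration of half-maximal effect; cells exposed to compound for 40 hours at 37 °C; potency reflects cytotoxicity seen as loss of intracellular ATP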); conditions: MRC5 lung fibroblast viability, qHTS
# In short: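 ATP luminescence read-out (CellTiter-Glo, 20 min RT) after 40 hr, 37 °C compound exposure of 1500 MRC5 cells/well. Data normalized to DMSO (basal) and 100 uM tamoxifen (100% inhibition); AC50 from standard Hill equation.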
# [6] = Cell Viability - SK-N-SH (AID 435; calls by dose curve; note: potency is the fitted concentration of half-maximal effect); conditions: SK-N-SH neuroblastoma cell viability qHTS
# In short: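 Luminescent ATP signal served as the viability read-out after 40 hours of compound treatment of human neuroblastoma SK-N-SH cells. Concentration-response data, scaled between DMSO and 100 uM tamoxifen, gave AC50 values by standard Hill modeling.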
# [7] = Cell Viability - H-4-II-E (AID 543); note: nearly all actives have a fitted effect of over 35% in size
# In short: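 CellTiter-Glo luminescence (intracellular ATP) measured after 40 h compound exposure at 37 °C in H-4-II-E rat hepatoma cells seeded at 1500/well. Values are AC50s fitted with the standard Hill equation.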
# [8] = Cellular Toxicity (caspase-3) Jurkat (AID 655); conditions: Jurkat caspase-3 activation, luminescence, DMSO = 0%, tamoxifen = 100%; at 92.2 µM (top of the series);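 note: cells exposed to compound for 16 h at 37 °C before reading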
# In short: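 5000 Jurkat cells/well; compound 16 hr, 37 °C; Caspase-Glo 3/7 added, 20 min RT; luminescence read. Norm: DMSO = 0%, tamoxifen 100 uM = 100%. AC50, Hill model.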
# [9] = Cell Viability - LYMP1-003 - Assay at 40 hr (AID 964); note: nearly all actives have a fitted effect of over 60% in size; note: potency is the fitted concentration of half-maximal effect
# In short: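 Viability is taken as cellular ATP, read by CellTiter-Glo luminescence after 40 h of compound exposure at 37 C. Cells: human lymphoblastoid line LYMP1-003 at 2500/well; AC50 values derived by Hill-equation fitting of concentration-response data.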
# [10] = Cell Viability - LYMP2-009 (AID 968); note: nearly all actives have a fitted effect of over 55% in size
# [11] = Cell Viability - LYMP2-019 (AID 973); note: nearly all actives have a fitted effect of over 55% in size
# In short: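 AC50 values come from Hill-equation fits of luminescent intracellular ATP (CellTiter-Glo, 30 min, room temperature) following 24 h compound exposure at 37 C. Cells: LYMP2-019 lymphoblastoid line, 2500 per well, in complete culture medium.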
# [12] = Cell Viability - LYMP2-023 (AID 975);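 note: cellular ATP measured by luciferase luminescence as viability proxy; cells exposed to compound for 24 hours at 37 °C; nearly all actives have a fitted effect of over 55% in size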
# In short: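 Intracellular ATP, read by CellTiter-Glo luminescence, reports viability after 24 hr compound exposure at 37 C. 2500 lymphoblastoid cells/well (LYMP2-023) seeded 5 hr beforehand; Hill fits give AC50; positive control tetraoctylammonium bromide.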
# [13] = Cell Viability - LYMP2-012 (AID 982);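 note: cellular ATP by luciferase luminescence where a drop means cytotoxicity; cells exposed to compound for one day before reading; nearly all actives have a fitted effect of over 55% in size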
# [14] = qHTS assay for small molecule agonists of retinoid X receptor alpha signaling (AID 588544; calls by dose curve); conditions: HEK293T RXRa-UAS-bla, beta-lactamase reporter, 18 h; 530 nm emission
# [15] = target: Retinoic acid receptor RXR-alpha (Homo sapiens) (UniProt P19793); test: as above
# [16] = qHTS assay for small molecule antagonists of retinoid X receptor alpha signaling (AID 588546; active = well fitted inhibition curve with a large enough effect in the signal ratio, with a control signal flat, not every such curve was filed as active; the % refers to the signal ratio;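 note: cells stimulated with 9-cis-retinoic acid as agonist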); conditions: HEK293T RXRa-UAS-bla, beta-lactamase ratio, antagonist mode; measured here: W530 green channel, cytotoxicity proxy
# In short: (§1)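 Beta-lactamase reporter inhibition, read as CCF4 fluorescence ratio (ex 405, em 460/530 nm) after 2 h at RT. HEK293T UAS-bla cells, 2500/well, were stimulated with 9-cis-RA at 500 or 100 nM final alongside test compound for 18 h at 37 C.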
# [17] = target: Retinoic acid receptor RXR-alpha (Homo sapiens) (UniProt P19793); test: as above; conditions: HEK293T RXRa-UAS-bla, beta-lactamase ratio, antagonist mode
# In short: as §1
# [18] = target: Thyroid hormone receptor beta (Homo sapiens) (UniProt P10828); test: qHTS assay for small molecule antagonists of thyroid hormone receptor beta signaling (AID 588547; active = well fitted inhibition curve with a large enough effect in the signal ratio, with a control signal flat, not every such curve was filed as active; the % refers to the signal ratio;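 note: cells stimulated with 0.4 nM T3 agonist during compound exposure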); conditions: TR-UAS-bla HEK293, beta-lactamase ratio, antagonist mode, 18 h
# In short: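 TR-UAS-bla GripTite HEK293 cells in 2% charcoal/dextran FBS medium; compounds 0.59 nM to 92 uM with T3 at 0.4nM final, 18 h at 37 C. Beta-lactamase read by CCF4 fluorescence (460/530 nm); Hill fits gave IC50 and efficacy.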
# [19] = qHTS assay for small molecule agonists of the antioxidant response element (ARE) signaling pathway measured by Nrf2-dependant transcriptional activity (AID 720636; active = well fitted curve in the direction sought with a large enough effect in the repeat runs; an effect the other way counts as inactive or inconclusive;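 note: HepG2 cells with an ARE-driven luciferase reporter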)
# In short: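 Attachment 6 hr at 37 C, then compound versus DMSO vehicle for 16 hr in ARE-luc HepG2 cells (1% dialyzed FBS); luminescence recorded 30 min after ONE-Glo addition at room temperature.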
# [20] = target: Peroxisome proliferator-activated receptor gamma (Homo sapiens) (UniProt P37231); test: qHTS assay for small molecule agonists of peroxisome proliferator-activated receptor gamma signaling (AID 588536; active = well fitted curve in the direction sought with a large enough effect in the signal ratio, with a control signal flat, not every such curve was filed as active; the % refers to the signal ratio)
# In short: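 Using GeneBLAzer HEK293 cells, response was quantified by CCF4 fluorescence and normalized between basal DMSO (0%) and rosiglitazone 2 uM (100%); curves yielded half-maximal stimulation concentration and efficacy.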
# [21] = at 28.7 µM (top of the series), parasite line A
# [22] = at 28.7 µM (top of the series), parasite line B
# DNA repair nuclease/redox regulator APEX1 (Homo sapiens), sequence (P27695 whole entry, looked up): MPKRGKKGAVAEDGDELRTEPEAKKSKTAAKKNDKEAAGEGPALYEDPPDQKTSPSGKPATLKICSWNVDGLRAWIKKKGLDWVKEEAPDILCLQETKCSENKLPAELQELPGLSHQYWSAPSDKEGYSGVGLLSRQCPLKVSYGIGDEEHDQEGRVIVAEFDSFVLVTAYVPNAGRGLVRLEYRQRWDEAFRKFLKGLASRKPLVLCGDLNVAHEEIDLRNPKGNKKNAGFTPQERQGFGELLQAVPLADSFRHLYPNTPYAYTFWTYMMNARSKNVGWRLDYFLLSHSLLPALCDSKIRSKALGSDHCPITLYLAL
# Retinoic acid receptor RXR-alpha (Homo sapiens), sequence (P19793 whole entry, looked up): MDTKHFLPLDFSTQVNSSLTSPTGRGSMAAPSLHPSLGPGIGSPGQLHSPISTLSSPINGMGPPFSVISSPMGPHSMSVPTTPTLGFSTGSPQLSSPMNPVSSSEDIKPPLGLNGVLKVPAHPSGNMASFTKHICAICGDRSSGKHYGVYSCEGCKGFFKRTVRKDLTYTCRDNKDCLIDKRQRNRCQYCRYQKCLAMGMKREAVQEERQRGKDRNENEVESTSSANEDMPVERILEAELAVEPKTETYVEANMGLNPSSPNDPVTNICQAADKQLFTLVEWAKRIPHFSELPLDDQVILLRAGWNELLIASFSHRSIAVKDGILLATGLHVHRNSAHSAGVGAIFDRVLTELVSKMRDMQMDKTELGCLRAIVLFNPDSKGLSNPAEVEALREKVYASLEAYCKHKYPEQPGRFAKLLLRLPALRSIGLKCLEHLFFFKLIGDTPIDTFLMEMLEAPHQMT
# DNA dC->dU-editing enzyme APOBEC-3G (Homo sapiens), sequence (Q9HC16 whole entry, looked up): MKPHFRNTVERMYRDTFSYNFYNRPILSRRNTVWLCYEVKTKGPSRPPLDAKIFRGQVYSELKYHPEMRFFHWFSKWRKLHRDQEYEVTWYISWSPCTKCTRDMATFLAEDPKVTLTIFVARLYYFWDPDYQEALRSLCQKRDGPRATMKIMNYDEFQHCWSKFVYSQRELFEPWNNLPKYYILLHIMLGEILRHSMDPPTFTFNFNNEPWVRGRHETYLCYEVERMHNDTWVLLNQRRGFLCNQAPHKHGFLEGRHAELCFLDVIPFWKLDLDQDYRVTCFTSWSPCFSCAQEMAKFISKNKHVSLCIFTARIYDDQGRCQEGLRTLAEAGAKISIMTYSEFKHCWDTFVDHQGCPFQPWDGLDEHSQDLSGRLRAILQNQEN
# Thyroid hormone receptor beta (Homo sapiens), sequence (P10828 whole entry, looked up): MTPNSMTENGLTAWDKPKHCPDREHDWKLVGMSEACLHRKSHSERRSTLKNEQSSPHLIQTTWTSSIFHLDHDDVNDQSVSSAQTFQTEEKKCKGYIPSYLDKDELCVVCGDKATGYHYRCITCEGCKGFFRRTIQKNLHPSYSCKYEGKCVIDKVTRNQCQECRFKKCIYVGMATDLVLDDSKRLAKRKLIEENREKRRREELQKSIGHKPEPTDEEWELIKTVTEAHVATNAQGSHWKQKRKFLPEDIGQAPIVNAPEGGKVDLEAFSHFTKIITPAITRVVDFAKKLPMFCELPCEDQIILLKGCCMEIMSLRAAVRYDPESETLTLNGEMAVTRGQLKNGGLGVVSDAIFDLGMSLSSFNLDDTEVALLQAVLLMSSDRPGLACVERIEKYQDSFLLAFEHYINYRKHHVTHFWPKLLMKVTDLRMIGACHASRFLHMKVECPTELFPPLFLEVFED
# Peroxisome proliferator-activated receptor gamma (Homo sapiens), sequence (P37231 whole entry, looked up): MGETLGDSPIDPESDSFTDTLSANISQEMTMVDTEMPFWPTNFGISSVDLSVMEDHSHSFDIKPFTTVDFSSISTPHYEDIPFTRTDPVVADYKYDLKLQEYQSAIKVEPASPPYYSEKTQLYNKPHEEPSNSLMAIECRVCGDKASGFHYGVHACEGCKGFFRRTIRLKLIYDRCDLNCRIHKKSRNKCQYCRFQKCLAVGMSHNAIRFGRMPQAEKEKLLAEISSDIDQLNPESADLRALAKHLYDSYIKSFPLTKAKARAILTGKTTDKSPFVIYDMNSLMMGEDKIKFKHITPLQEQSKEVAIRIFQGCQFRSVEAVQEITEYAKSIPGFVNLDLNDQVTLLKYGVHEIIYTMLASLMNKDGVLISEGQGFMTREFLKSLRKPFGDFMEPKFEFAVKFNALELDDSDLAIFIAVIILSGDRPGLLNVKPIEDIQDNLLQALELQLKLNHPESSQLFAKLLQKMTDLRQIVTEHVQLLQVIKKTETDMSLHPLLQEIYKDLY
smiles,measurement,setting,value
N#C/C(=C\c1ccc(O)c(O)c1)C(N)=S,outcome,[1],inactive
C=CCN1CCc2cccc3c2C1Cc1ccc(O)c(O)c1-3 (centres undefined),Potency,[2],inactive
c1csc(CN2CC[C@@]3(CCCNC3)C2)n1,activation,[3],9.27% (inactive)
c1ccc(CN2CC[C@@]3(CCCNC3)C2)cc1,activation,[3],10.9% (inactive)
O=C(Nc1ccccc1)N1CC2(CCN(C(=O)Oc3ccccc3)CC2)C1,activation,[3],-6.7% (inactive)
N#Cc1cccc(NC(=O)N2CC3(CCN(C(=O)Oc4ccccc4)CC3)C2)c1,activation,[3],-17.9% (inactive)
c1cnc(N2CCCC3(CCNCC3)C2)nc1,activation,[3],6.96% (inactive)
COc1cc2c(cc1O)CC1c3c(cc(O)c(OC)c3-2)CCN1C (centres undefined),outcome,[1],inactive
O=C(OC1CCN(CCCl)CC1)C(c1ccccc1)c1ccccc1,Potency,[2],inactive
CC(C)CN1CC[C@@]2(CCCN(C(=O)Oc3ccccc3)C2)C1,activation,[3],-4.64% (inactive)
CCc1c(C(=O)OC)ncc2[nH]c3cc(OC)c(OC)cc3c12,Potency,[2],6.31 µM (active)
CCCN(C/C=C\I)[C@@H]1CCc2ccc(O)cc2C1,outcome,[1],inactive
CCCN1CCc2cccc3c2C1Cc1ccc(O)c(O)c1-3 (centres undefined),Potency,[2],inactive
Cc1nnc2ccc(-c3cccc(C(F)(F)F)c3)nn12,outcome,[1],inactive
CC(C)[C@@]1(NC(=O)[C@@H]2C[C@@H]3c4cccc5[nH]cc(c45)C[C@H]3N(C)C2)O[C@@]2(O)C3CCCN3C(=O)[C@H](Cc3ccccc3)N2C1=O (some centres undefined),Potency,[2],inactive
O=C(O)C1=CCCN(CCOC(c2ccc(C(F)(F)F)cc2)c2ccc(C(F)(F)F)cc2)C1,outcome,[1],inactive
C[C@]12CC[C@H](O)CC1=CCC1C2CC[C@]2(C)C(=O)CC[C@@H]12 (some centres undefined),Potency,[2],inactive
same,outcome,[1],inactive
same,"activity, negative = inhibition",[4]; [21],7.06% (inactive)
same,"activity, negative = inhibition",[4]; [22],19% (inactive)
CCCN1CCc2cc(O)cc3c2C1Cc1ccc(O)c(O)c1-3 (centres undefined),Potency,[2],inactive
CNCC[C@@H](Oc1ccc(C(F)(F)F)cc1)c1ccccc1,Potency,[2],inactive
COc1ccc2c(c1O)-c1c(OC)c(OC)cc3c1[C@H](C2)N(C)CC3,outcome,[1],inactive
CN1CCCC2(CCN(C(=O)c3ccco3)CC2)C1,activation,[3],-1.89% (inactive)
C[N+]1([O-])[C@@H]2CC(OC(=O)[C@@H](CO)c3ccccc3)C[C@@H]1[C@H]1O[C@H]12 (some centres undefined),"activity, negative = inhibition","[4]; at 12.8 µM (top of the series), parasite line A",-0.201% (inactive)
same,"activity, negative = inhibition","[4]; at 12.8 µM (top of the series), parasite line B",-5.73% (inactive)
same,"activity, negative = inhibition",[4]; [21],13.1% (inactive)
same,"activity, negative = inhibition",[4]; [22],10.8% (inactive)
O=S1OCC2C(CO1)C1(Cl)C(Cl)=C(Cl)C2(Cl)C1(Cl)Cl (centres undefined),Potency,[5],> 92 µM (inactive)
same,Potency,[6],> 92 µM (inactive)
same,Potency,[7],inactive
same,caspase-3 activation,[8],10.8% (inactive)
same,Potency,[9],39.8 µM (active)
same,Potency,[10],inactive
same,Potency,[11],inactive
same,Potency,[12],inactive
same,Potency,[13],inactive
same,max response,[14],-15.4%
same,Potency,[15],inactive
same,max response,[16],1.46%
same,max response,[17],-29.4% (inactive)
same,activity change % (negative = inhibition),[18],-1.54% (inactive)
same,outcome,[19],inactive
COC(=O)NC(=S)Nc1ccccc1NC(=S)NC(=O)OC,Potency,[5],> 92 µM (inactive)
same,Potency,[7],inactive
same,caspase-3 activation,[8],2.97% (inactive)
same,Potency,[10],inactive
same,Potency,[11],inactive
same,Potency,[12],inactive
same,Potency,[13],inactive
same,outcome,[20],inactive
same,max response,[14],18.1% and -8.17%
same,Potency,[15],inactive
same,max response,[16],3.84% and -2.84%
same,max response,[17],-8.67% (inactive) and 3.08% (inactive)
same,activity change % (negative = inhibition),[18],1.37% (inactive) and 13.1% (inactive)
same,outcome,[19],inactive
CC(C)CN1CC2(CCN(C(=O)Oc3ccccc3)CC2)C1,activation,[3],-12.9% (inactive)
C/C=C/c1ccc2c(c1)OCO2,Potency,[5],> 92 µM (inactive)
same,Potency,[6],> 92 µM (inactive)
same,Potency,[7],inactive
same,caspase-3 activation,[8],2.64% (inactive)
same,Potency,[9],inactive
same,Potency,[10],inactive
same,Potency,[11],inactive
same,Potency,[12],inactive
same,Potency,[13],inactive
same,outcome,[1],inactive
same,outcome,[20],inactive
same,max response,[14],-11.2%
same,Potency,[15],inactive
same,max response,[16],-8.06%
same,max response,[17],-0.653% (inactive)
same,outcome,[19],inactive
